# Data from PubChem BioAssay.
# Activity calls are given as the source filed them.
# Key:
# [1] = tested on: Plasmodium falciparum Sir2 (PF13_0152, Sir2A); assay: Plasmodium falciparum Sir2A binding compounds – biochemical, small-molecule microarray, 635 nm fluorescence, primary screen (AID 1098); details: fluorescence 635 nm, higher = more signal;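 further: score merges spot fluorescence intensity with its signal-to-noise ratio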
# [2] = probe aDKK1 binding to arrayed compounds – biochemical, biotinylated probe, 635/667 nm fluorescence, primary screen (AID 1099); details: small-molecule microarray, higher = more signal;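 further: score merges 667nm spot fluorescence with signal to noise across triplicate slides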
# [3] = probe aCHRDL2 binding to arrayed compounds – biochemical, biotinylated probe, 635/667 nm fluorescence, primary screen (AID 1100); details: small-molecule microarray, higher = more signal
# [4] = change in splice reporter luminescence, either direction, cell-based, HEK293, spliceosome inhibition project, primary screen (AID 1101); details: HEK293 splicing luciferase reporter, 24 h, higher = more signal, called active from +8 up or from −8 down;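 further: HEK293 cells carrying a splicing-competent luciferase reporter gene; test concentration not given here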
# [5] = target: Fibroblast growth factor 10 (Homo sapiens) (UniProt O15520); assay: compounds binding fibroblast growth factor 10 – biochemical, small-molecule microarray, 635 nm fluorescence, primary screen (AID 1102); details: FGF10 binding, fluorescence 635 nm, higher = more signal
# [6] = tested on: glycogen synthase kinase-3 (GSK3A per assay name; protocol says GSK3B); assay: compounds binding glycogen synthase kinase-3 – biochemical, small-molecule microarray, 635 nm fluorescence, GSK3A, primary screen (AID 1103); details: fluorescence 635 nm, higher = more signal; further: the record names both GSK3A and GSK3B
# [7] = target: Epidermal growth factor receptor (Homo sapiens) (UniProt P00533); assay: compounds binding epidermal growth factor receptor – biochemical, small-molecule microarray, 635 nm fluorescence, primary screen (AID 1104); details: EGFR binding, higher = more signal;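 further: score merges 667 nm emission intensity with spot signal to noise over triplicate slides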
# [8] = target: Follistatin-related protein 3 (Homo sapiens) (UniProt O95633); assay: compounds binding follistatin-related protein 3 – biochemical, small-molecule microarray, 635 nm fluorescence, primary screen (AID 1105); details: FSTL3 binding, higher = more signal;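 further: score merges emission near 667 nm and signal to noise per printed spot across three slides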
# [9] = target: Dickkopf-related protein 1 (Homo sapiens) (UniProt O94907); assay: small molecules binding DKK1 protein – biochemical, small-molecule microarray, 635 nm fluorescence scan, primary screen (AID 1106); details: higher = more signal;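 further: score merges emission near 667 nm with signal to noise over three replicate slides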
# [10] = tested on: Inhibin beta A chain (activin A); assay: small molecules binding activin A – biochemical, small-molecule microarray, 635 nm fluorescence scan, primary screen (AID 1107); details: INHBA, higher = more signal;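 further: mouse activin A protein probed at 4.33 µg/mL on printed slides; score merges bound-protein fluorescence near 667 nm with spot signal-to-noise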
# [11] = tested on: Human papillomavirus type 1a protein E7 (residues 44-93); assay: small molecules binding HPV E7 44-93 – biochemical, small-molecule microarray, residues 44-93, 635 nm fluorescence, primary screen (AID 1108); details: fluorescence 635 nm, higher = more signal;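 further: E7 fragment applied at 1 µg/mL in TBST for 1 h at 4 C; score combines spot fluorescence with its signal to noise ratio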
# [12] = hepatitis C replication reporter changes, two-sided – Huh7 cells, luciferase reporter, HCV replication inhibitor project, primary screen (AID 1109); details: Huh7 HCV replicon luciferase reporter, 48 h; higher = more signal;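 further: huh7 hepatoma cells harbouring a luciferase neomycin HCV replicon reporter; luciferase luminescence as measure of HCV replicon replication; test concentration not given here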
# [13] = target: Left-right determination factor 2 (Homo sapiens) (UniProt O00292); assay: small molecules binding LEFTY2 protein – biochemical, small-molecule microarray, 635 nm fluorescence scan, primary screen (AID 1110); details: higher = more signal
# [14] = target: Calmodulin-1 (Homo sapiens) (UniProt P0DP23); assay: small molecules binding calmodulin-1 with EGTA – biochemical, small-molecule microarray, Cy5-labelled CALM1, profiling panel (AID 1111); details: Cy5-CALM1 binding fluorescence, higher = more signal;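 further: labelled calmodulin applied in Tris saline Tween buffer holding calcium plus EGTA and DTT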
# [15] = target: Calmodulin-1 (Homo sapiens) (UniProt P0DP23); assay: small molecules binding Ca-loaded calmodulin-1 – biochemical, small-molecule microarray, Cy5-labelled CALM1, plus calcium, artefact control for SMM control-protein annotation, profiling panel (AID 1112); details: Cy5-CALM1 binding fluorescence, higher = more signal;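 further: score merges spot fluorescence with signal to noise from triplicate slides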
# [16] = probe aWnt5a binding to arrayed compounds – biochemical, biotinylated probe, 635/667 nm fluorescence, primary screen (AID 1113); details: small-molecule microarray, higher = more signal;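 further: score merges 667 nm fluorescence intensity with signal-to-noise per printed feature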
# [17] = probe aShh binding to arrayed compounds – biochemical, biotinylated probe, 635/667 nm fluorescence, primary screen (AID 1114); details: small-molecule microarray, higher = more signal;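 further: probe is biotin-labelled aShh protein from a stem cell growth factor screen; measures binding of labelled protein to compounds printed on the slide; score merges feature fluorescence at 667 nm with signal-to-noise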
# [18] = probe aNog binding to arrayed compounds – biochemical, biotinylated probe, 635/667 nm fluorescence, primary screen (AID 1115); details: small-molecule microarray, higher = more signal;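 further: probe is biotinylated aNog protein used at 0.15 µg/mL for 1 h at 4 C; z-score combines 667 nm fluorescence of each spot with its signal to noise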
# [19] = target: Torsin-1A-interacting protein 1 (Homo sapiens) (UniProt Q5JTV8); assay: compound microarray binding of lysate hLAP1 – cell lysate, small-molecule microarray, COS7 lysate, 635/667 nm fluorescence, primary screen (AID 1116); details: 635 nm fluorescence, higher = more signal
# [20] = target: Alpha-bungarotoxin (Bungarus multicinctus) (UniProt P60615); assay: compounds binding labelled alpha-BTX control protein – biochemical, small-molecule microarray, Alexa647 label, 635/667 nm fluorescence, artefact control for SMM control protein annotation, profiling panel (AID 1117); details: alpha-BTX-A647 binding fluorescence, higher = more signal
# Alpha-bungarotoxin (Bungarus multicinctus), sequence (P60615 whole entry, looked up): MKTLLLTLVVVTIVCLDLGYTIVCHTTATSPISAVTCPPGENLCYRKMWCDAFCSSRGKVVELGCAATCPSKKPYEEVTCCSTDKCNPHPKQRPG
# Epidermal growth factor receptor (Homo sapiens), sequence (P00533 whole entry, looked up): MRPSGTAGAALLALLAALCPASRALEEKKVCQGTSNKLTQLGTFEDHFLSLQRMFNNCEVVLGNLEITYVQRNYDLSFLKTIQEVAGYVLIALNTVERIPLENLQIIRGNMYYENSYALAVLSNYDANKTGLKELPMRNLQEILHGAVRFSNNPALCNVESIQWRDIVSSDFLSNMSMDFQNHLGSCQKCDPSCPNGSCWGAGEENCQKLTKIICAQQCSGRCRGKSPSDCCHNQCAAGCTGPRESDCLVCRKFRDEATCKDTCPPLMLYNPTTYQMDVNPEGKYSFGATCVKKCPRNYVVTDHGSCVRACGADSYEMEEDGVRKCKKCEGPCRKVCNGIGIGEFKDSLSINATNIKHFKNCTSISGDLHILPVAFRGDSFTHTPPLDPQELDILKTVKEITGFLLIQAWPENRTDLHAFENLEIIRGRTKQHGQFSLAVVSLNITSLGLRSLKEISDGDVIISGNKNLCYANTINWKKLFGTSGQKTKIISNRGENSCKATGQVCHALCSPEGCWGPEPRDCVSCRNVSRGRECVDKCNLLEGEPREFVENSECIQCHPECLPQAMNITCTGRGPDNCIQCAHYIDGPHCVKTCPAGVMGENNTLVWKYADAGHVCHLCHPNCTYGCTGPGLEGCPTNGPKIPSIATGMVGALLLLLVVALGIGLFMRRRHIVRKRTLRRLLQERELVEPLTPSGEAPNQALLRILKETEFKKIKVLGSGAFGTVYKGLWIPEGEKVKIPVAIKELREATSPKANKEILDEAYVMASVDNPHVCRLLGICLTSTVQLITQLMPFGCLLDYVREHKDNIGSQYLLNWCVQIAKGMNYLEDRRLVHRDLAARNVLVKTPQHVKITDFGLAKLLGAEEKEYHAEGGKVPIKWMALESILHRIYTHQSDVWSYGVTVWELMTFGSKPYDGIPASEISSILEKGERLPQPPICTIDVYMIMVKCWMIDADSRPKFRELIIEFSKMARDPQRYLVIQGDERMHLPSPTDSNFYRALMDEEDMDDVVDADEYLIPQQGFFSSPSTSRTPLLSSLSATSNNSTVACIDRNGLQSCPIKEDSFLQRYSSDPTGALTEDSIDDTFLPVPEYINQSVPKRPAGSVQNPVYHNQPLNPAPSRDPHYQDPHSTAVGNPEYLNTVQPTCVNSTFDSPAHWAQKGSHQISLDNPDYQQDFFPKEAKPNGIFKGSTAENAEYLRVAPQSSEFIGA
# Left-right determination factor 2 (Homo sapiens), sequence (O00292 whole entry, looked up): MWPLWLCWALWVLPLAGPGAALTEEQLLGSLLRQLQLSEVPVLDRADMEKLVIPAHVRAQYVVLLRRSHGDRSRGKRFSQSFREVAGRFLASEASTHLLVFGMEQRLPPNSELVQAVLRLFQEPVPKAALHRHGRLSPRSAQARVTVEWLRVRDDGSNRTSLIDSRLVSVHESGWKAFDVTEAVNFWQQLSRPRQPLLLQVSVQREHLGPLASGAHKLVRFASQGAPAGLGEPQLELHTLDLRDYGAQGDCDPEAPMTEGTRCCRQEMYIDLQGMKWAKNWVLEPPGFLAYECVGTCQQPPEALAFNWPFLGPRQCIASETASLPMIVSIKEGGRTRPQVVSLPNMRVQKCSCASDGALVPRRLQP
# Fibroblast growth factor 10 (Homo sapiens), sequence (O15520 whole entry, looked up): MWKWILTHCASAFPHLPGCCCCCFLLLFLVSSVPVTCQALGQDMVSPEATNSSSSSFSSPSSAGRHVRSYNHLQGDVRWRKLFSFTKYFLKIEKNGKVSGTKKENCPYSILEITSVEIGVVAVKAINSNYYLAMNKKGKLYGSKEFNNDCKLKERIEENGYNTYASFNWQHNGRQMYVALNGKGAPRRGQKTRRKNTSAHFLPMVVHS
# Torsin-1A-interacting protein 1 (Homo sapiens), sequence (Q5JTV8 whole entry, looked up): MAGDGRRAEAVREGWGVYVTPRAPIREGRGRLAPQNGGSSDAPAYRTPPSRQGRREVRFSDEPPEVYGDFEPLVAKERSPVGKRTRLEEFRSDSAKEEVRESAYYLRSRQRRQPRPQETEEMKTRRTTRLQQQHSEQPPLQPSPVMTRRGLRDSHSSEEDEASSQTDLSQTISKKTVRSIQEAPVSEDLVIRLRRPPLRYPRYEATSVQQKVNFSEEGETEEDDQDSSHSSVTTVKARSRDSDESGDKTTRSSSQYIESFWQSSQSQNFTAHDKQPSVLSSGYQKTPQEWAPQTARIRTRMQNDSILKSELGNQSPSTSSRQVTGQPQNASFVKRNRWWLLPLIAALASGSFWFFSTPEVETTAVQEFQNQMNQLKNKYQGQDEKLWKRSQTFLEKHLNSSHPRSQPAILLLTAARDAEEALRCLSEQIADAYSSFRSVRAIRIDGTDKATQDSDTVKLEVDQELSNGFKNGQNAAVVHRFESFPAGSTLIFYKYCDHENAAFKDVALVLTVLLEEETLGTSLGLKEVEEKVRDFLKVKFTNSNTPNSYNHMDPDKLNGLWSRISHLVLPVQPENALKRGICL
# Follistatin-related protein 3 (Homo sapiens), sequence (O95633 whole entry, looked up): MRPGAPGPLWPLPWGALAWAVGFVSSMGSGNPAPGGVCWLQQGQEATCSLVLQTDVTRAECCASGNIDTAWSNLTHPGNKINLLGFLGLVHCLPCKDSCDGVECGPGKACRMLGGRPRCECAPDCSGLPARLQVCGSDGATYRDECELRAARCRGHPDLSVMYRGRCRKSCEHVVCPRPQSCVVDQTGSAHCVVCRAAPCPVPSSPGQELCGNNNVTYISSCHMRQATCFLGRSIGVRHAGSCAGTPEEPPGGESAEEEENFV
# Dickkopf-related protein 1 (Homo sapiens), sequence (O94907 whole entry, looked up): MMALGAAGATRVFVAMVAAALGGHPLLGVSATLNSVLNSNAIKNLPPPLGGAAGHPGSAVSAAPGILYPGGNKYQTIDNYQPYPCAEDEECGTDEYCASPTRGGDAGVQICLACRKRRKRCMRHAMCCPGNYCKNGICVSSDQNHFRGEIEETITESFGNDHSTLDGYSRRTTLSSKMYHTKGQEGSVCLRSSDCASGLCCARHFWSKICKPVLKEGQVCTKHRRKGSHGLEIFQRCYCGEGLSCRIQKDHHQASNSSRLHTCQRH
Structure (SMILES),composite z-score [1],composite z-score [2],composite z-score [3],z-score [4],composite z-score [5],composite z-score [6],composite z-score [7],composite z-score [8],composite z-score [9],composite z-score [10],composite z-score [11],z-score [12],composite z-score [13],composite z-score [14],composite z-score [15],composite z-score [16],composite z-score [17],composite z-score [18],composite z-score [19],composite z-score [20]
CCCCN1CC=CC23O[C@@H]4/C=C\CCC(C)OC(=O)C4[C@H]2C(=O)N(CCCCCCO)[C@@H]3C1=O (stereo not given in full),0.906,-0.264,0.402,0.142 (inactive),0.107,-0.782,-0.63,-1.04,-0.842,0.703,0.111,-0.0691,-0.567,0.119,0.282,0.0321,-0.0709,-0.168,1.47,-0.637
CC(C)C(O)C1C=CC2C(=O)N(C)C(=O)C2N1Nc1ccccc1 (stereo not given),0.778,1.36,0.598,1.01 (inactive),0.943,0.686,-0.0756,0.439,0.4,0.742,0.0819,0.247,0.163,0.774,-0.473,0.175,0.679,1.66,2.27,1.25
CC(CO)N1C(=O)[C@@H]2C3C(=O)OCCC/C=C\[C@H]3OC23C=CCN(Cn2nnc4ccccc42)C(=O)[C@@H]13 (stereo not given in full),1.82,-0.0595,-0.102,-0.411 (inactive),-0.134,-0.527,-0.718,-0.474,-0.361,0.339,-1.01,-0.456,-0.214,-0.45,-0.205,-0.152,-0.0553,-0.196,-0.718,-0.559
CCOC(=O)C[C@H]1[C@H](OC(=O)c2ccc(-c3ccccc3)cc2)[C@@H](NC(=O)C2CCCCC2)c2cc(OCCCO)ccc2N1C(=O)c1ccccc1,0.3,-0.141,-0.464,-0.0213 (inactive),0.616,0.258,0.0979,0.584,0.237,0.117,0.959,-1.84,0.365,0.413,-0.0071,-0.0822,-0.123,-0.232,-0.241,0.0785
CC(C)C(O)C1C=CC2C(=O)N(C)C(=O)C2N1N(c1ccccc1)c1ccccc1 (stereo not given),1.09,0.185,0.972,1.06 (inactive),-0.879,-1.5,-0.381,-0.49,-1.07,1.7,-0.192,0.865,0.0172,0.107,0.368,-0.0165,0.14,0.603,0.251,0.218
COc1ccc([Si](C)(C)[C@@H]2[C@@H](CCn3cc([C@H](O)c4ccccc4)nn3)O[C@]3(C(=O)N(Cc4ccc(N5CCOC5=O)cc4)c4ccccc43)[C@H]2C)cc1,0.972,-0.168,-0.528,-0.242 (inactive),0.953,0.426,0.664,1.02,0.757,0.504,1.11,-2.29,0.846,0.142,-0.488,-0.0179,0.0224,-0.0675,1.74,1.06
C=C(C(=O)CC[C@H](OC(=O)c1cccnc1)c1cccc(OCCO)c1)C(C)C,1.24,-0.061,0.125,1.76 (inactive),-0.64,-0.418,-0.792,-1.05,-0.878,1.16,0.074,-3.63,-0.507,-1.21,-1.58,-0.124,0.0952,0.151,0.307,-0.0234
C=CC[C@@]1(C(=O)N2CCCCC2)N=C(c2ccc(OCCCO)cc2)O[C@@H]1c1ccccc1,1.53,0.833,0.613,0.411 (inactive),0.497,1.29,0.0106,-0.0325,-0.717,0.823,0.305,-1.91,0.106,0.506,-0.185,0.141,-0.0243,2.01,1.87,0.497
COc1cc(OC)c(C(O)C2C=CC3C(=O)N(c4ccccc4)C(=O)C3N2Nc2ccc(C#N)cc2)cc1Br (stereo not given),0.842,1.56,1.4,1.47 (inactive),1.18,0.687,0.763,0.95,-0.0884,0.664,1.36,-0.519,0.0166,2.19,0.992,0.471,0.196,0.81,2.18,2.42
COC(=O)[C@@]1(Cc2ccccc2)[C@H]2c3cc(C(=O)N4CCCC4)n(Cc4ccsc4Br)c3C[C@H]2CN1C(=O)c1ccccc1,0.31,1.13,1.37,-1.31 (inactive),0.832,0.572,-0.105,0.906,-0.825,0.748,1.45,-2.73,-0.505,1.6,1.17,0.332,-0.0789,1.99,0.545,1.23
CC[C@H]1C2=C3C(CC[C@H]4C(OCc5ccc(F)cc5C(F)(F)F)OC[C@](C)([C@@H]34)N(C(=O)OC(C)(C)C)C2)C2COC(=O)OCC21 (stereo not given in full),0.282,0.817,1.12,-0.499 (inactive),-0.0217,0.737,0.128,0.719,-1.02,1.06,1.34,-2.1,-0.532,2.48,0.911,-0.0297,0.246,-0.712,0.713,0.347
